Assay results taken from PubChem BioAssay (NCI).
Compounds without any hit were thinned out: in the full panel of roughly 79,000, 15% have a hit. The source made the active and inactive calls. Cut-off read from the data, not from the text of the source: active = growth inhibition above about 70%; inactive = the rest.

How the values were obtained:
[1] = NCI Yeast Anticancer Drug Screen. Data for the wt1 strain (AID 149);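 note: 0% = growth of vehicle-treated wt1 cultures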; settings: S. cerevisiae wt1 strain (SPY 50644) growth inhibition, active compounds read high
Procedure, shortened: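 Growth inhibition read against vehicle controls after compound exposure of the wt1 yeast strain.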

[2] = NCI Yeast Anticancer Drug Screen. Data for the rad50EPP+ strain (AID 151);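 note: 0% = growth of vehicle-treated control cultures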; settings: S. cerevisiae rad50 mutant strain, active compounds read high
Procedure, shortened: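 Strain rad50EPP+; compound exposure; % growth inhibition vs vehicle.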

[3] = NCI Yeast Anticancer Drug Screen. Data for the mgt1 strain (AID 153); settings: S. cerevisiae mgt1 mutant growth inhibition, active compounds read high
Procedure, shortened: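 Read-out: yeast growth inhibition vs vehicle control. Strain mgt1, drawn from a panel altered in DNA damage repair or cell cycle control.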

[4] = NCI Yeast Anticancer Drug Screen. Data for the rad50 strain (AID 155);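 note: 0% = growth of vehicle-only cultures of the same strain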; settings: S. cerevisiae rad50 strain growth inhibition, active compounds read high
Procedure, shortened: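 Readout: growth inhibition relative to vehicle-treated cultures. Compound exposure was carried out in a genetically defined yeast strain deficient in DNA damage repair.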

[5] = NCI Yeast Anticancer Drug Screen. Data for the mec2-1 strain (AID 157); settings: S. cerevisiae mec2-1 strain, active compounds read high
Procedure, shortened: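 Cells of the genetically defined mec2-1 yeast strain are incubated with test compound. Inhibition of growth is calculated against vehicle-treated controls.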

[6] = NCI Yeast Anticancer Drug Screen. Data for the rad14 strain (AID 159);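 note: 0% = growth of vehicle-treated control cultures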; settings: S. cerevisiae rad14 strain growth inhibition, active compounds read high
Procedure, shortened: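 Growth inhibition vs vehicle controls; genetically altered yeast strain (DNA damage repair defect) treated with test compounds.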

[7] = NCI Yeast Anticancer Drug Screen. Data for the sgs1 mgt1 strain (AID 161);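 note: 0% = growth of cultures given vehicle only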; settings: S. cerevisiae sgs1 mgt1 strain, active compounds read high
Procedure, shortened: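 Inhibition of yeast growth, normalised to vehicle-treated controls, is reported for a strain bearing genetic alterations in DNA damage repair.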

[8] = NCI Yeast Anticancer Drug Screen. Data for the CLN2oe strain (AID 163);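 note: 0% = growth of vehicle-only control cultures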; settings: S. cerevisiae CLN2oe strain, active compounds read high
Procedure, shortened: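 Strain altered in cell-cycle control, incubated with compound; growth compared to solvent-treated controls.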

[9] = NCI Yeast Anticancer Drug Screen. Data for the cln2 rad14 strain (AID 165);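 note: 0% = growth equal to vehicle treated cultures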; settings: S. cerevisiae cln2 rad14 strain, active compounds read high
Procedure, shortened: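 The screen exposed genetically defined yeast (cln2 rad14) to test compounds and scored growth inhibition relative to vehicle-treated controls.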

[10] = NCI Yeast Anticancer Drug Screen. Data for the bub3 strain (AID 167); settings: S. cerevisiae bub3 mutant strain, active compounds read high
Procedure, shortened: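 Readout: yeast growth inhibition, expressed relative to vehicle-only wells. The test organism is a mutant strain from a panel with lesions in DNA repair or checkpoint genes.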

[11] = NCI Yeast Anticancer Drug Screen. Data for the mlh1 strain (AID 171);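 note: 0% = growth of vehicle-treated control cultures of the same strain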; settings: S. cerevisiae mlh1 strain growth inhibition, active compounds read high
Procedure, shortened: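 Yeast screen: mutant strain plus compound, growth scored against vehicle control wells.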

[12] = NCI Yeast Anticancer Drug Screen. Data for the sgs1 strain (AID 173);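 note: 0% = growth of vehicle-only control cultures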; settings: S. cerevisiae sgs1 mutant, active compounds read high
Procedure, shortened: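 Inhibition of yeast growth served as the measure. The mutant strain was treated with each compound, and growth was normalised to cultures receiving vehicle alone.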

[13] = NCI Yeast Anticancer Drug Screen. Data for the mlh1 rad18 strain (AID 175); settings: S. cerevisiae mlh1 rad18 strain growth inhibition, active compounds read high
Procedure, shortened: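 Compound-treated yeast growth, normalised to vehicle controls. Strain bears defined DNA repair mutations.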

[14] = NCI Yeast Anticancer Drug Screen. Data for the rad18 strain (AID 177); settings: S. cerevisiae rad18 mutant growth inhibition, active compounds read high
Procedure, shortened: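 Inhibition values reflect reduced yeast growth compared with vehicle-treated controls, using a strain engineered with a DNA damage repair defect.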

[15] = NCI Yeast Anticancer Drug Screen. Data for the wt2 strain (AID 169);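 note: 0% = growth of vehicle-treated yeast cultures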; settings: S. cerevisiae wt2 strain growth inhibition, active compounds read high
Procedure, shortened: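 Steps: yeast strain treated with compound; growth recorded; inhibition calculated relative to cultures given vehicle alone.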

[16] = at 5.0 µM (retest, dose inferred, filed as 0.5)
[17] = at 50.0 µM (retest, dose inferred, filed as 5.0)

Measured: growth inhibition

CN(N=O)C(=O)NNC(=O)N(C)N=O
inactive: [1]; at 1.2 µM 0% | [1]; at 3.7 µM 1% | [1]; at 11.0 µM 5% | [1]; at 33.0 µM 16% | [1]; at 100.0 µM 38% | [2]; at 1.2 µM 3% | [2]; at 3.7 µM 16% | [2]; at 11.0 µM 62% | [3]; at 1.2 µM 9% | [3]; at 3.7 µM 28% | [3]; at 11.0 µM 51% | [4]; at 1.2 µM 6% | [4]; at 3.7 µM 23% | [4]; [16] 21% | [4]; at 11.0 µM 56% | [5]; at 1.2 µM -2% | [5]; at 3.7 µM 3% | [5]; [16] 10% | [5]; at 11.0 µM 22% | [5]; at 33.0 µM 61% | [5]; at 50.0 µM 38.2% | [6]; at 1.2 µM -2% | [6]; at 3.7 µM 18% | [6]; at 11.0 µM 5% | [6]; at 33.0 µM 22% | [6]; at 100.0 µM 57% | [8]; at 1.2 µM -5% | [8]; at 3.7 µM -4% | [8]; at 11.0 µM -7% | [8]; at 33.0 µM 11% | [8]; at 100.0 µM 41% | [9]; [16] -32% | [9]; [17] 18% | [9]; at 50.0 µM 11.7% | [10]; at 1.2 µM -9% | [10]; at 3.7 µM 5% | [10]; [16] -11% | [10]; at 11.0 µM -6% | [10]; at 33.0 µM 15% | [10]; [17] 27% | [10]; at 50.0 µM 1.9% | [10]; at 100.0 µM 39% | [11]; at 1.2 µM -1% | [11]; at 3.7 µM -3% | [11]; at 11.0 µM 7% | [11]; at 33.0 µM 31% | [11]; at 100.0 µM 68% | [12]; at 1.2 µM 11% | [12]; at 3.7 µM 26% | [12]; at 11.0 µM 52% | [13]; [16] 6% | [13]; at 50.0 µM 67%
active: [2]; at 33.0 µM 93% | [2]; at 100.0 µM 95% | [3]; at 33.0 µM 88% | [3]; at 100.0 µM 96% | [4]; at 33.0 µM 92% | [4]; [17] 95% | [4]; at 50.0 µM 94.9% | [4]; at 100.0 µM 96% | [5]; [17] 85% | [5]; at 100.0 µM 96% | [7]; [16] 74% | [7]; [17] 96% | [7]; at 50.0 µM 91.6% | [12]; at 33.0 µM 81% | [12]; at 100.0 µM 91% | [13]; [17] 89% | [14]; at 1.2 µM 71% | [14]; at 3.7 µM 95% | [14]; at 11.0 µM 96% | [14]; at 33.0 µM 96% | [14]; at 100.0 µM 96%

c1ccc(N=c2nc(N3CCOCC3)ss2)cc1
active: [1]; at 33.0 µM 98% | [1]; at 100.0 µM 98% | [2]; at 100.0 µM 99% | [3]; at 11.0 µM 71% | [3]; at 33.0 µM 99% | [3]; at 100.0 µM 99% | [4]; at 33.0 µM 99% | [4]; [17] 99% | [4]; at 50.0 µM 98.6% | [4]; at 100.0 µM 99% | [5]; at 33.0 µM 99% | [5]; [17] 100% | [5]; at 50.0 µM 99.7% | [5]; at 100.0 µM 99% | [6]; at 33.0 µM 99% | [6]; at 100.0 µM 99% | [7]; [17] 100% | [7]; at 50.0 µM 98.7% | [8]; at 33.0 µM 87% | [8]; at 100.0 µM 98% | [9]; [17] 99% | [9]; at 50.0 µM 93.4% | [10]; at 33.0 µM 99% | [10]; [17] 99% | [10]; at 50.0 µM 99.3% | [10]; at 100.0 µM 99% | [15]; at 33.0 µM 98% | [15]; at 100.0 µM 99% | [11]; at 11.0 µM 73% | [11]; at 33.0 µM 99% | [11]; at 100.0 µM 99% | [12]; at 11.0 µM 87% | [12]; at 33.0 µM 99% | [12]; at 100.0 µM 99% | [13]; [17] 98% | [13]; at 50.0 µM 98.4% | [14]; at 33.0 µM 99% | [14]; at 100.0 µM 94%
inactive: [1]; at 1.2 µM -3% | [1]; at 3.7 µM 4% | [1]; at 11.0 µM 15% | [2]; at 1.2 µM -5% | [2]; at 3.7 µM 2% | [2]; at 11.0 µM 19% | [2]; at 33.0 µM 56% | [3]; at 1.2 µM -3% | [3]; at 3.7 µM 11% | [4]; at 1.2 µM -6% | [4]; at 3.7 µM 6% | [4]; [16] 19% | [4]; at 11.0 µM 51% | [5]; at 1.2 µM -4% | [5]; at 3.7 µM 7% | [5]; [16] 14% | [5]; at 11.0 µM 37% | [6]; at 1.2 µM -3% | [6]; at 3.7 µM 13% | [6]; at 11.0 µM 61% | [7]; [16] 58% | [8]; at 1.2 µM -11% | [8]; at 3.7 µM -13% | [8]; at 11.0 µM 3% | [9]; [16] -5% | [10]; at 1.2 µM -5% | [10]; at 3.7 µM 5% | [10]; [16] 8% | [10]; at 11.0 µM 56% | [15]; at 1.2 µM -1% | [15]; at 3.7 µM 18% | [15]; at 11.0 µM 53% | [11]; at 1.2 µM -1% | [11]; at 3.7 µM 14% | [12]; at 1.2 µM 7% | [12]; at 3.7 µM 37% | [13]; [16] 26% | [14]; at 1.2 µM 0% | [14]; at 3.7 µM 18% | [14]; at 11.0 µM 64%
